# In PubChem BioAssay (NCI):
# About 79,000 compounds went through this panel and 15% of them were active in at least one assay; those are over-represented in the sample as a whole. A number with no mark means an inactive call. Calls of active or inactive are those of the source. Cut-off read from the data, not from the text of the source: active = growth inhibition above about 70%; inactive = the rest.
# Legend:
# [1] = NCI Yeast Anticancer Drug Screen. Data for the rad52 strain (AID 147);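 note: 0% = growth of vehicle-treated control cultures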; conditions: S. cerevisiae rad52 mutant growth inhibition, stronger effect = higher value
# Outline: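 Vehicle-treated cultures served as the reference for growth inhibition of compound-exposed yeast bearing a DNA repair mutation.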
# [2] = NCI Yeast Anticancer Drug Screen. Data for the wt1 strain (AID 149);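 note: 0% = growth of vehicle-treated wt1 cultures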; conditions: S. cerevisiae wt1 strain (SPY 50644) growth inhibition, stronger effect = higher value
# Outline: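 wt1 yeast, compound-treated; % growth inhibition vs vehicle control.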
# [3] = NCI Yeast Anticancer Drug Screen. Data for the rad50EPP+ strain (AID 151);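 note: 0% = growth of vehicle-treated control cultures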; conditions: S. cerevisiae rad50 mutant strain, stronger effect = higher value
# Outline: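 In this screen, rad50EPP+ yeast were exposed to compounds. Growth inhibition was scored against vehicle-treated controls.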
# [4] = NCI Yeast Anticancer Drug Screen. Data for the mgt1 strain (AID 153); conditions: S. cerevisiae mgt1 mutant growth inhibition, stronger effect = higher value
# Outline: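 mgt1 strain exposed; growth vs vehicle control recorded as inhibition.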
# [5] = NCI Yeast Anticancer Drug Screen. Data for the rad50 strain (AID 155);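 note: 0% = growth of vehicle-only cultures of the same strain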; conditions: S. cerevisiae rad50 strain growth inhibition, stronger effect = higher value
# Outline: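 Genetically altered yeast (DNA repair pathway); compound treatment; growth inhibition vs vehicle ctrl.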
# [6] = NCI Yeast Anticancer Drug Screen. Data for the mec2-1 strain (AID 157); conditions: S. cerevisiae mec2-1 strain, stronger effect = higher value
# Outline: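 Vehicle-treated cultures served as reference for growth inhibition of compound-exposed mec2-1 yeast.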
# [7] = NCI Yeast Anticancer Drug Screen. Data for the rad14 strain (AID 159);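 note: 0% = growth of vehicle-treated control cultures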; conditions: S. cerevisiae rad14 strain growth inhibition, stronger effect = higher value
# Outline: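 Test compounds were applied to a repair-deficient yeast strain. Its growth was then compared with that of cultures given vehicle alone, and inhibition was expressed relative to those controls.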
# [8] = NCI Yeast Anticancer Drug Screen. Data for the sgs1 mgt1 strain (AID 161);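 note: 0% = growth of cultures given vehicle only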; conditions: S. cerevisiae sgs1 mgt1 strain, stronger effect = higher value
# Outline: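 Test agents were incubated with a DNA-repair-mutant yeast strain. Growth was then read and compared against vehicle-treated controls.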
# [9] = NCI Yeast Anticancer Drug Screen. Data for the CLN2oe strain (AID 163);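 note: 0% = growth of vehicle-only control cultures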; conditions: S. cerevisiae CLN2oe strain, stronger effect = higher value
# Outline: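 Inhibition relative to vehicle-treated yeast is reported. Cells: strain with genetic alteration in cell-cycle control, grown with compound.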
# [10] = NCI Yeast Anticancer Drug Screen. Data for the cln2 rad14 strain (AID 165);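 note: 0% = growth equal to vehicle treated cultures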; conditions: S. cerevisiae cln2 rad14 strain, stronger effect = higher value
# Outline: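 Each compound was tested on cln2 rad14 yeast. Inhibition of growth was calculated against vehicle-exposed controls.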
# [11] = NCI Yeast Anticancer Drug Screen. Data for the bub3 strain (AID 167); conditions: S. cerevisiae bub3 mutant strain, stronger effect = higher value
# Outline: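 Yeast carrying a defined mutation is treated with each compound, and growth is compared with that of vehicle-exposed cells to give inhibition.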
# [12] = NCI Yeast Anticancer Drug Screen. Data for the wt2 strain (AID 169);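 note: 0% = growth of vehicle-treated yeast cultures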; conditions: S. cerevisiae wt2 strain growth inhibition, stronger effect = higher value
# Outline: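 Inhibition of yeast growth was determined after compound treatment, normalised to controls receiving only vehicle.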
# [13] = NCI Yeast Anticancer Drug Screen. Data for the mlh1 strain (AID 171);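 note: 0% = growth of vehicle-treated control cultures of the same strain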; conditions: S. cerevisiae mlh1 strain growth inhibition, stronger effect = higher value
# Outline: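 Vehicle-normalised growth inhibition of a repair- or checkpoint-altered yeast strain following compound treatment.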
# [14] = NCI Yeast Anticancer Drug Screen. Data for the sgs1 strain (AID 173);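 note: 0% = growth of vehicle-only control cultures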; conditions: S. cerevisiae sgs1 mutant, stronger effect = higher value
# Outline: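 Screen format: yeast with repair or checkpoint alterations, compound exposure, growth read relative to vehicle.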
# [15] = NCI Yeast Anticancer Drug Screen. Data for the mlh1 rad18 strain (AID 175); conditions: S. cerevisiae mlh1 rad18 strain growth inhibition, stronger effect = higher value
# Outline: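 Vehicle-treated cultures served as the reference for growth inhibition in a yeast strain carrying DNA damage repair alterations exposed to each compound.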
# [16] = NCI Yeast Anticancer Drug Screen. Data for the rad18 strain (AID 177); conditions: S. cerevisiae rad18 mutant growth inhibition, stronger effect = higher value
# Outline: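 Test articles were incubated with altered yeast defective in DNA damage repair. Results are given as inhibition of growth versus vehicle.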
# [17] = at 5.0 µM (retest, dose inferred, filed as 0.5)
# [18] = at 50.0 µM (retest, dose inferred, filed as 5.0)
smiles,measurement,setting,value
O=C(Nc1ccc(Cl)cc1)c1cc2cc(N=Nc3ccccc3Cl)ccc2oc1=O,growth inhibition,[1]; at 1.2 µM,8%
same,growth inhibition,[1]; at 3.7 µM,25%
same,growth inhibition,[1]; at 11.0 µM,58%
same,growth inhibition,[1]; at 33.0 µM,89% (active)
same,growth inhibition,[1]; at 100.0 µM,92% (active)
same,growth inhibition,[2]; at 1.2 µM,3%
same,growth inhibition,[2]; at 3.7 µM,8%
same,growth inhibition,[2]; at 11.0 µM,26%
same,growth inhibition,[2]; at 33.0 µM,72% (active)
same,growth inhibition,[2]; at 100.0 µM,93% (active)
same,growth inhibition,[3]; at 1.2 µM,39%
same,growth inhibition,[3]; at 3.7 µM,75% (active)
same,growth inhibition,[3]; at 11.0 µM,89% (active)
same,growth inhibition,[3]; at 33.0 µM,90% (active)
same,growth inhibition,[3]; at 100.0 µM,86% (active)
same,growth inhibition,[4]; at 1.2 µM,3%
same,growth inhibition,[4]; at 3.7 µM,11%
same,growth inhibition,[4]; at 11.0 µM,48%
same,growth inhibition,[4]; at 33.0 µM,92% (active)
same,growth inhibition,[4]; at 100.0 µM,95% (active)
same,growth inhibition,[5]; at 1.2 µM,4%
same,growth inhibition,[5]; at 3.7 µM,13%
same,growth inhibition,[5]; [17],54%
same,growth inhibition,[5]; at 11.0 µM,38%
same,growth inhibition,[5]; at 33.0 µM,84% (active)
same,growth inhibition,[5]; [18],54%
same,growth inhibition,[5]; at 50.0 µM,88.8% (active)
same,growth inhibition,[5]; at 100.0 µM,90% (active)
same,growth inhibition,[6]; at 1.2 µM,3%
same,growth inhibition,[6]; at 3.7 µM,10%
same,growth inhibition,[6]; [17],7%
same,growth inhibition,[6]; at 11.0 µM,40%
same,growth inhibition,[6]; at 33.0 µM,94% (active)
same,growth inhibition,[6]; [18],7%
same,growth inhibition,[6]; at 50.0 µM,88.5% (active)
same,growth inhibition,[6]; at 100.0 µM,95% (active)
same,growth inhibition,[7]; at 1.2 µM,4%
same,growth inhibition,[7]; at 3.7 µM,5%
same,growth inhibition,[7]; at 11.0 µM,62%
same,growth inhibition,[7]; at 33.0 µM,95% (active)
same,growth inhibition,[7]; at 100.0 µM,94% (active)
same,growth inhibition,[8]; [17],25%
same,growth inhibition,[8]; [18],25%
same,growth inhibition,[8]; at 50.0 µM,84.8% (active)
same,growth inhibition,[9]; at 1.2 µM,3%
same,growth inhibition,[9]; at 3.7 µM,13%
same,growth inhibition,[9]; at 11.0 µM,40%
same,growth inhibition,[9]; at 33.0 µM,89% (active)
same,growth inhibition,[9]; at 100.0 µM,92% (active)
same,growth inhibition,[10]; [17],12%
same,growth inhibition,[10]; [18],12%
same,growth inhibition,[10]; at 50.0 µM,82.8% (active)
same,growth inhibition,[11]; at 1.2 µM,-14%
same,growth inhibition,[11]; at 3.7 µM,-19%
same,growth inhibition,[11]; [17],13%
same,growth inhibition,[11]; at 11.0 µM,26%
same,growth inhibition,[11]; at 33.0 µM,93% (active)
same,growth inhibition,[11]; [18],13%
same,growth inhibition,[11]; at 50.0 µM,86.2% (active)
same,growth inhibition,[11]; at 100.0 µM,93% (active)
same,growth inhibition,[12]; at 1.2 µM,5%
same,growth inhibition,[12]; at 3.7 µM,15%
same,growth inhibition,[12]; at 11.0 µM,57%
same,growth inhibition,[12]; at 33.0 µM,91% (active)
same,growth inhibition,[12]; at 100.0 µM,94% (active)
same,growth inhibition,[13]; at 1.2 µM,1%
same,growth inhibition,[13]; at 3.7 µM,7%
same,growth inhibition,[13]; at 11.0 µM,38%
same,growth inhibition,[13]; at 33.0 µM,95% (active)
same,growth inhibition,[13]; at 100.0 µM,95% (active)
same,growth inhibition,[14]; at 1.2 µM,11%
same,growth inhibition,[14]; at 3.7 µM,24%
same,growth inhibition,[14]; at 11.0 µM,70% (active)
same,growth inhibition,[14]; at 33.0 µM,93% (active)
same,growth inhibition,[14]; at 100.0 µM,92% (active)
same,growth inhibition,[15]; [17],23%
same,growth inhibition,[15]; [18],23%
same,growth inhibition,[15]; at 50.0 µM,85.4% (active)
same,growth inhibition,[16]; at 1.2 µM,4%
same,growth inhibition,[16]; at 3.7 µM,24%
same,growth inhibition,[16]; at 11.0 µM,68%
same,growth inhibition,[16]; at 33.0 µM,92% (active)
same,growth inhibition,[16]; at 100.0 µM,91% (active)
